Common to all, as to conditions: mRNA level, 48 h; actives raise or lower the signal
Read-out in assay [1]: HGF (gene 3082)
In words: LTEA_HepaRG_HGF: Life Technologies and Expression Analysis (LTEA) Assay for Hepatocyte Growth Facto (HGF) using HepaRG (AID 2283505). An outline of the steps: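 Read-out is HGF transcript level by qRT-PCR, normalized to three housekeeping genes, fitted bidirectionally against 0.5% DMSO vehicle. Human HepaRG cells received test chemicals for 48 h at up to 100 uM.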

Read-out in assay [2]: Insulin Like Growth Factor 1 (IGF1), IGF1 (gene 3479)
In words: LTEA_HepaRG_IGF1: Life Technologies and Expression Analysis (LTEA) Assay for Insulin Like Growth Factor 1 (IGF1) using HepaRG (AID 2283506). An outline of the steps: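 Cells are thawed, plated and cultured 48 h, then exposed in duplicate to chemical (highest 100 uM, half-log steps, 0.5% DMSO) for another 48 h. Total RNA is analysed by Fluidigm qRT-PCR for IGF1 expression relative to vehicle.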

Read-out in assay [3]: Intercellular Adhesion Molecule 1 (ICAM1), ICAM1 (gene 3383)
In words: LTEA_HepaRG_ICAM1: Life Technologies and Expression Analysis (LTEA) Assay for Intercellular Adhesion Molecule 1 (ICAM1) using HepaRG (AID 2283507). An outline of the steps: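 Readout is qRT-PCR mRNA level, normalized to three housekeeping genes and fitted bidirectionally against 0.5% DMSO vehicle. Human HepaRG cultures received compound for 48 h, top concentration 100 uM with half-log dilutions.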

Read-out in assay [4]: Interleukin 6 (IL6), IL6 (gene 3569)
In words: LTEA_HepaRG_IL6: Life Technologies and Expression Analysis (LTEA) Assay for Interleukin 6 (IL6) using HepaRG (AID 2283509). An outline of the steps:
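Changes in IL6 mRNA, up or down relative to 0.5% DMSO controls, were derived from concentration-response curves in human HepaRG cells treated for 48 h at up to 100 uM, with ACTB, GAPDH and POLR2A as normalizers.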

Read-out in assay [5]: Interleukin 6 Receptor (IL6R), IL6R (gene 3570)
In words: LTEA_HepaRG_IL6R: Life Technologies and Expression Analysis (LTEA) Assay for Interleukin 6 Receptor (IL6R) using HepaRG (AID 2283510).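 For AC50: TaqMan qRT-PCR signal normalized to ACTB GAPDH and POLR2A housekeeping genes.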 The gist of the method: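 Cells were thawed, plated and cultured 48 h, then medium was changed to serum-free induction medium. Chemicals were added in duplicate (100 uM top, half-log steps, 0.5% DMSO) for 48 h. Lysates were analyzed by qRT-PCR for IL6R expression.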

Read-out in assay [6]: Keratin 19 (KRT19), KRT19 (gene 3880)
In words: LTEA_HepaRG_KRT19: Life Technologies and Expression Analysis (LTEA) Assay for Keratin 19 (KRT19) using HepaRG (AID 2283512). An outline of the steps: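 KRT19 transcript levels, measured by Fluidigm qRT-PCR against three housekeeping genes, are fitted for gain or loss of signal relative to DMSO. Human HepaRG cells receive test chemicals (top 100 uM, half-log steps, 0.5% DMSO) for 48 hours.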

Read-out in assay [7]: Lipase C (LIPC), LIPC (gene 3990)
In words: LTEA_HepaRG_LIPC: Life Technologies and Expression Analysis (LTEA) Assay for Lipase C (LIPC) using HepaRG (AID 2283514). An outline of the steps: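 In this multiplexed gene-expression screen, human HepaRG cultures received test chemicals for 48 h across eight concentrations with 100 uM highest, in duplicate. Values reflect LIPC mRNA induction or suppression versus DMSO vehicle, from normalized qRT-PCR.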

Read-out in assay [8]: Lipoprotein lipase (LPL), LPL (gene 4023)
In words: LTEA_HepaRG_LPL: Life Technologies and Expression Analysis (LTEA) Assay for Lipoprotein lipase (LPL) using HepaRG (AID 2283515). An outline of the steps: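 Concentration-response testing used half-log steps from 100 uM in 0.5% DMSO on human HepaRG cells, 48 h, duplicate wells. Phenobarbital 1 mM served as induction control; LPL mRNA was normalized to ACTB, GAPDH, POLR2A.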

Read-out in assay [9]: MicroRNA 122 (MIR122), gene 406906
In words: LTEA_HepaRG_MIR122: Life Technologies and Expression Analysis (LTEA) Assay for MicroRNA 122 (MIR122) using HepaRG (AID 2283516). Note: the transcript read is the microRNA miR-122. The gist of the method:
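Human liver HepaRG cultures receive test chemicals for 48 h at eight half-log concentrations from 100 uM. Expression is quantified by qRT-PCR with ACTB/GAPDH/POLR2A normalization and fitted bidirectionally against 0.5% DMSO.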

Read-out in assay [10]: matrix metalloproteinase-10 (MMP10), MMP10 (gene 4319)
In words: LTEA_HepaRG_MMP10: Life Technologies and Expression Analysis (LTEA) Assay for matrix metalloproteinase-10 (MMP10) using HepaRG (AID 2283517). The gist of the method:
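In differentiated HepaRG cultures kept in 0.5% DMSO, test chemicals act for 48 h over an eight-point range with a top dose of 100 uM. Expression is then quantified by TaqMan RT-PCR against ACTB, GAPDH and POLR2A.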

Read-out in assay [11]: MYC, MYC (gene 4609)
In words: LTEA_HepaRG_MYC: Life Technologies and Expression Analysis (LTEA) Assay for MYC using HepaRG (AID 2283518). An outline of the steps:
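HepaRG, ~100,000 cells/well, collagen I; 48 h plating; serum-free induction medium; 48 h dosing, duplicate, 100 uM top, half-log, 0.5% DMSO; total RNA → qRT-PCR MYC; gain/loss fit vs DMSO.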

Read-out in assay [12]: matrix metalloproteinase-3 (MMP3), MMP3 (gene 4314)
Put plainly: LTEA_HepaRG_MMP3: Life Technologies and Expression Analysis (LTEA) Assay for matrix metalloproteinase-3 (MMP3) using HepaRG (AID 2283519). The gist of the method: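 Human liver HepaRG cultures received chemicals (top concentration 100 uM, 0.5% DMSO) for 48 h in duplicate. MMP3 mRNA induction or loss was then assessed via TaqMan qRT-PCR with housekeeping-gene normalisation.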

Read-out in assay [13]: Paternally Expressed 10 (PEG10), PEG10 (gene 23089)
Put plainly: LTEA_HepaRG_PEG10: Life Technologies and Expression Analysis (LTEA) Assay for Paternally Expressed 10 (PEG10) using HepaRG (AID 2283520).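 For AC50: PEG10 transcript by qRT-PCR normalised to ACTB GAPDH and POLR2A.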 An outline of the steps: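 Human HepaRG cultures are dosed for 48 h across an eight-point half-log series starting at 100 uM, with 0.5% DMSO as vehicle and baseline. Gain or loss of PEG10 transcript is measured by qRT-PCR and fitted in both directions.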

Read-out in assay [14]: Nuclear factor NF-kappa-B p105 subunit (Homo sapiens) (UniProt P19838)
In words: LTEA_HepaRG_NFKB1: Life Technologies and Expression Analysis (LTEA) Assay for Nuclear Factor Kappa B Subunit 1 (NFKB1) using HepaRG (AID 2283521).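 For outcome: TaqMan qRT-PCR transcript normalised to ACTB GAPDH and POLR2A housekeeping genes.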 The gist of the method: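 Differentiated human HepaRG cells were exposed for 48 h in serum-free induction medium to eight concentrations (top 100 uM, half-log steps, 0.5% DMSO), in duplicate. NFKB1 mRNA was measured by TaqMan qRT-PCR, normalized to ACTB/GAPDH/POLR2A, and fitted bidirectionally against DMSO.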

Read-out in assay [15]: Protein phosphatase 2A (PPP2R4), PTPA (gene 5524)
Put plainly: LTEA_HepaRG_PPP2R4: Life Technologies and Expression Analysis (LTEA) Assay for Protein phosphatase 2A (PPP2R4) using HepaRG (AID 2283522). An outline of the steps: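 Cells were plated, cultured 48 h, switched to serum-free induction medium, then dosed for 48 h (8 points, max 100 uM, 0.5% DMSO). RNA was isolated and PPP2R4 expression measured by TaqMan qRT-PCR.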

Read-out in assay [16]: Phosphatase and tensin (PTEN), PTEN (gene 5728)
Put plainly: LTEA_HepaRG_PTEN: Life Technologies and Expression Analysis (LTEA) Assay for Phosphatase and tensin (PTEN) using HepaRG (AID 2283523). An outline of the steps: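 Expression of PTEN is quantified in the human liver line HepaRG following two days of dosing (top concentration 100 uM, half-log dilutions, 0.5% DMSO). Values derive from bidirectional curve fitting relative to DMSO controls.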

Read-out in assay [17]: solute carrier (SLC22A1), SLC22A1 (gene 6580)
In words: LTEA_HepaRG_SLC22A1: Life Technologies and Expression Analysis (LTEA) Assay for solute carrier (SLC22A1) using HepaRG (AID 2283524). The gist of the method: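 Transcript induction or suppression of SLC22A1 in human HepaRG cultures is scored after 48 h chemical treatment, with DMSO (0.5%) as baseline for bidirectional fitting. Concentrations span eight half-log points topping at 100 uM.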

Read-out in assay [18]: JUN Transcription Factor, JUN (gene 3725)
In words: LTEA_HepaRG_JUN: Life Technologies and Expression Analysis (LTEA) Assay for JUN Transcription Factor using HepaRG (AID 2283513). The gist of the method:
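Read-out is JUN transcript level by TaqMan qRT-PCR, normalized to ACTB, GAPDH and POLR2A, after 48 h chemical treatment of HepaRG cells. Concentration-response spanned eight half-log points up to 100 uM in 0.5% DMSO.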

Read-out in assay [19]: Potassium channel subfamily K member 1 (KCNK1), KCNK1 (gene 3775)
In words: LTEA_HepaRG_KCNK1: Life Technologies and Expression Analysis (LTEA) Assay for Potassium channel subfamily K member 1 (KCNK1) using HepaRG (AID 2283511). An outline of the steps:
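Human HepaRG cultures receive test chemicals for 48 h in 0.5% DMSO, top concentration 100 uM with half-log dilutions. Induction or suppression of KCNK1 mRNA relative to DMSO is derived by bidirectional fitting of qRT-PCR data.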

Each structure is given as a SMILES string. Calls of active or inactive are those of the source. Rule for the calls: active = hit-call score of the fitted dose curve at least 0.9, where 1 is the maximum; inactive = score below 0.9.

Chain of Nuclear factor NF-kappa-B p105 subunit (Homo sapiens) (P19838 whole entry, looked up): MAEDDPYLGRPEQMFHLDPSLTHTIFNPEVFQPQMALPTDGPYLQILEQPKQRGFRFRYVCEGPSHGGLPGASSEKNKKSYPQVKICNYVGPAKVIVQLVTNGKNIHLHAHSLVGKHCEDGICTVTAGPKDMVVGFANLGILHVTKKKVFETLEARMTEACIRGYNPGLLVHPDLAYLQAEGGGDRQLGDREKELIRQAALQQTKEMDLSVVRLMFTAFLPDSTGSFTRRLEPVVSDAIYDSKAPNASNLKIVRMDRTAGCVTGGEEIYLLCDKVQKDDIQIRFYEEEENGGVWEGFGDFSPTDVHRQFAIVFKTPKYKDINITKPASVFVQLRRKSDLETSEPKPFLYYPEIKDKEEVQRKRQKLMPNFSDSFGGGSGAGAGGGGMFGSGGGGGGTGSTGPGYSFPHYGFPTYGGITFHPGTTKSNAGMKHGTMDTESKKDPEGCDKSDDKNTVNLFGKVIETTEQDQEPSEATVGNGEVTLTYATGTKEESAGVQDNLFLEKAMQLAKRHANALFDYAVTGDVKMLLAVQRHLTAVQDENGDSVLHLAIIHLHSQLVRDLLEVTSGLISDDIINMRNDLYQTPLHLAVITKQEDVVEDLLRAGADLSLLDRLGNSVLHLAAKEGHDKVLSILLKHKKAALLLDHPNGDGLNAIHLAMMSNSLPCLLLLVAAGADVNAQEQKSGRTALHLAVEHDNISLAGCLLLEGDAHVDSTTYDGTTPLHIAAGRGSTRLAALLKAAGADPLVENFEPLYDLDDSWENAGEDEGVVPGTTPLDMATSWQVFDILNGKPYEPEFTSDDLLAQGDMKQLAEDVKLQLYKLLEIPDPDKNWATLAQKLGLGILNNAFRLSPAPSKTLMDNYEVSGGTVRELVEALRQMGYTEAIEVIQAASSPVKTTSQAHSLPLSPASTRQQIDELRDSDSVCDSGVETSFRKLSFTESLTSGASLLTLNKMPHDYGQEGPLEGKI

On to `NS(=O)(=O)C(F)(F)C(F)(F)C(F)(F)C(F)(F)C(F)(F)C(F)(F)C(F)(F)C(F)(F)F`, for which the AC50 – broadly, the midpoint of the concentration-response curve, whichever way the signal moves – in assay [1] is 12.9 µM (active); in [2] it was 22.3 µM (active); in assay [4] it was 38.9 µM (active); in [5], 30.2 µM (active); in assay [6] it was 23.4 µM (active); in [7], 15.8 µM (active). Moreover, the concentration at half-maximal activity (AC50) was 70.8 µM (active) in assay [8]; 12.4 µM (active) in assay [9]; 33.9 µM (active) in assay [10]; 26.8 µM (active) in [11]; 50 µM (active) in [12]; 5.02 µM (active) in [13]. Also, the AC50 is 2.4 µM (active) in assay [14], 24.4 µM (active) in assay [15], 26.2 µM (active) in assay [16] and 9.51 µM (active) in [17]. Further, the compound was called inactive in [3].

For `Cc1ccccc1CO[C@@H]1C[C@@]2(C(C)C)CC[C@]1(C)O2`, the compound was called inactive in assay [1], in assay [2], in [3], in assay [4], in [5] and in [6]. For the same compound, the compound was called inactive in assay [18], in assay [7], in assay [8], in assay [9], in [10] and in [11]. The outcome in assay [12], in assay [13], in assay [14], in [15], in assay [16] and in assay [17] was inactive.

Turning to `CC#Cc1cc(C)nc(Nc2ccccc2)n1`, the AC50 in [1] is 50 µM (active); in [2], 33.1 µM (active); in [4], 23.6 µM (active); in [6], 22.8 µM (active); in assay [7], 15.3 µM (active); in assay [8], 3.75 µM (active). Besides, the AC50 is 21.7 µM (active) in assay [9], 28.4 µM (active) in assay [11], 13.1 µM (active) in assay [13] and 26.4 µM (active) in [17]. For the same compound, the compound was called inactive in assay [3], in assay [5], in assay [10], in assay [14], in [15] and in assay [16].

As to `CCC(C)(c1ccc(O)cc1)c1ccc(O)cc1`, the compound was called inactive in assay [1], in assay [2], in [3], in assay [4], in assay [5] and in [19]. The call in assay [6], in [7], in assay [8], in [9], in [10] and in assay [11] was inactive. The result in assay [12], in assay [14], in assay [15], in assay [16] and in assay [17] was inactive. Besides, the concentration at half-maximal activity (AC50) in assay [13] is 80.3 µM (active).

In the case of `O=C(NC(=O)c1cc(F)c(F)cc1Cl)Nc1cc(F)ccc1N1CCC(C(=O)O)CC1`, the outcome in assay [1], in [2], in [3], in assay [4], in assay [5] and in [19] was inactive. Besides, the compound was classed as inactive in assay [6], in assay [7], in assay [8], in assay [9], in assay [10] and in assay [11]. Besides, the compound was called inactive in [12], in assay [15], in assay [16] and in [17]. The AC50 in assay [13] was 25 µM (active).

`CCCN(CCC)N=O`: the outcome in [1], in assay [2], in assay [3], in assay [4], in assay [5] and in assay [6] was inactive. Also, the compound was called inactive in [18], in [7], in assay [8], in [9], in [10] and in assay [11]. For the same compound, the compound was called inactive in assay [12], in assay [13], in assay [14], in assay [15], in assay [16] and in assay [17].

Turning to `O=S(=O)(O)C(F)(F)C(F)(F)C(F)(F)C(F)(F)C(F)(F)C(F)(F)F`, the call in assay [1], in assay [2], in assay [3], in assay [4], in assay [5] and in assay [6] was inactive. Moreover, the result in [7], in assay [8], in [9], in assay [10], in assay [11] and in [12] was inactive. The result in assay [13], in assay [14], in assay [15] and in assay [17] was inactive. The AC50 in [16] was 10.3 µM (active).

Source of the values: PubChem BioAssay (EPA / NIEHS).
